These results are taken from PubChem BioAssay AID463173 (ICCB-Longwood Screening Facility, Harvard Medical School, 2010).

SMILES strings stand for the structures. The campaign covered roughly 52,000 compounds. About 4,300 (8.3%) were called active. The list comes from a sample in which actives are over-represented; it also holds similar structures and randomly drawn compounds. A number with no mark means an inactive call. No stated cut-off is given here; in the data, active means survival mostly below about 52% (no sharp cut-off); inactive means mostly above about 56%.

This test has as its system DeltatarO mutant. The experiment in a line: S. aureus survival, RN4220 and DeltatarO strains – OD600, teichoic acid synthesis inhibitors, primary screen (AID 463173). The following applies: S. aureus RN4220 wild type/DeltatarO growth, OD600, 18 h, stronger effect = lower value, screened at 18.75 µg/mL (by protocol).
As to `COC(=O)c1ccc(NC(=O)CN(CCc2ccccc2)S(=O)(=O)c2ccc(OC)cc2)cc1`, the survival was 69%.

For `CCOc1ccc(S(=O)(=O)Nc2ccc3c(c2)c(C(C)=O)c(C)n3S(=O)(=O)c2ccc(OCC)cc2)cc1`, the survival is 67%.

For `CCOc1ccc(CCNC(=O)CCn2c(=O)c3cccn3c3ccc(F)cc32)cc1OCC`, the survival was 42% (active).

In the case of `C#CCn1c(COc2ccccc2C)nc2ccccc21`, the survival was 111%.

Consider `O=C(CN1C(=O)CSC1=O)c1ccccc1`, for which the survival is 88%.

Take `CCCN(c1ccc(C(C)C)cc1)S(=O)(=O)c1ccc2c(c1)oc(=O)n2CC(=O)OCC`: the survival is 73%.

As for `O=[N+]([O-])c1cc(-c2nc(-c3cccnc3)no2)ccc1NCc1ccccc1`, the survival is 63%.

On to `CCOc1ccc(-n2c(SCC(=O)c3ccccc3)nc3c([nH]c4ccccc43)c2=O)cc1`, for which the survival was 131%.

For the compound `COc1ccc(CCNC(=O)C(=O)NCC(c2ccc3c(c2)OCO3)N2CCOCC2)cc1OC` (stereo not drawn), the survival is 69%.

Regarding `CC(=O)c1ccc(S(=O)(=O)Nc2ccc(-c3cn4c(C)csc4n3)cc2)cc1`, the survival was -5% (active).

`Fc1ccccc1Cn1c(-c2ccccc2)nc2ccccc21`: the survival is 1% (active).

With `CCOc1cc(C2Sc3ccccc3NC3=C2C(=O)c2ccccc23)ccc1O` (stereo not drawn), the survival was 48%.

With `COc1ccc(NC(=O)Cn2c(=O)n(Cc3nc(-c4ccccc4)no3)c(=O)c3cc4c(cc32)OCO4)c(OC)c1`, the survival was 94%.

Take `CCN(c1ccccc1)S(=O)(=O)c1ccc(NC(=O)c2cc(=O)c3ccc(C)c(C)c3o2)cc1`: the survival is 64%.

Regarding `CC1(C)C(=O)N(CC(=O)Nc2cccc(F)c2)c2ccc(S(=O)(=O)N3CCCCC3)cc21`, the survival was 81%.

Take `CCCn1c(NCc2ccccc2F)nc2ccccc21`: the survival is 90%.

For the compound `COc1cc(C2c3c(-c4ccccc4O)n[nH]c3C(=O)N2CCO)ccc1OCc1ccccc1` (stereo not drawn), the survival is 77%.

In the case of `COC(=O)c1cc2occc2n1CC(=O)Nc1cccc(SC)c1`, the survival is 102%.

With `COc1ccc(C(=O)N(Cc2cc(OC)c(OC)c(OC)c2)CC2CCCO2)cc1` (stereo not drawn), the survival was 48%.

On to `CN1c2ccc(Cl)cc2-c2nc(SCC(=O)NCc3ccc(F)cc3)ncc2S1(=O)=O`, for which the survival is 117%.

`CCCCNS(=O)(=O)c1ccc(NC(=O)c2c(-c3ccccc3)noc2C)cc1`: the survival is 101%.

Take `COc1cc(NC(=O)C(NS(=O)(=O)c2ccc3c(c2)CCCC(=O)N3)C(C)C)cc(OC)c1` (stereo not drawn): the survival was 71%.

As for `CCCCC(=O)N(c1ccc2oc(C)c(C(C)=O)c2c1)S(=O)(=O)c1ccc(F)cc1C`, the survival was 62%.

With `CCCOc1ccc(C(=O)Nc2sc3c(c2C(=O)OCC)CCCCC3)cc1`, the survival is 24% (active).

Regarding `COc1ccc(C2CC(c3c(O)n(C4CCCCC4)c(=O)[nH]c3=O)=Nc3ccccc3S2)cc1` (stereo not drawn), the survival was 48%.

Consider `O=C(CCn1c(=O)c2sccc2n(Cc2ccccc2F)c1=O)NCc1ccc2c(c1)OCO2`, for which the survival is 84% (active).

Turning to `COc1ccc(CCNCc2c(C(=O)O)c(C)n(Cc3c(F)cccc3Cl)c2C)cc1OC`, the survival was 121%.

Turning to `COc1ccc(NC(=O)Cn2c(=O)n(CCCC(=O)NCCc3ccc(C)cc3)c(=O)c3ccccc32)cc1Cl`, the survival was 97%.

Consider `COc1cccc(N2C(=O)C(CC(=O)Nc3ccc(F)cc3)N(CCC3=CCCCC3)C2=O)c1` (stereo not drawn), for which the survival is 53%.

Take `CCOc1ccccc1NC(=O)C(CC)n1c(C(=O)OC)cc2occc21` (stereo not drawn): the survival was -4% (active).

Regarding `COc1ccc(C(=O)NCC(c2ccco2)S(=O)(=O)c2ccccc2)cc1` (stereo not drawn), the survival was -4% (active).

Take `Cc1cc(C)c(/C=C/c2onc(C)c2S(=O)(=O)N2CCC(C(=O)NCc3ccco3)CC2)c(C)c1`: the survival was 90%.

For `COc1cc2nc(SCc3ccc(C)cc3)n3nc(CCn4nc(C)cc4C)nc3c2cc1OC`, the survival was 58%.

Consider `O=C(NC1CCCC1)c1ccc(CSc2nc3cccnc3n2Cc2ccccc2F)cc1`, for which the survival was 37% (active).

As for `COc1cc(OC)cc(-c2nc3nc(C)c(CCC(=O)Nc4ccc(Cl)cc4)c(C)n3n2)c1`, the survival is 65%.

Consider `CCc1cccc(NC(=O)CSc2ncc3c(n2)-c2ccccc2N(CC)S3(=O)=O)c1`, for which the survival is 101%.

On to `Brc1ccc(-c2ccc(CNCCSc3nnnn3-c3ccccc3)o2)cc1`, for which the survival is 67%.

With `CCOc1ccc(C(=O)NCC(c2ccc3c(c2)OCO3)N2CCN(C)CC2)cc1` (stereo not drawn), the survival was 78%.

`O=C(NC1CC(=O)N(c2ccccc2)C1)c1cc2ccccc2o1` (stereo not drawn): the survival was 89%.

`O=C(CC(c1cccs1)N1Cc2ccccc2C1=O)Nc1ccc(F)c(Cl)c1` (stereo not drawn): the survival is 83%.

Take `CCOc1ccc(NC(=O)CC2C(=O)N(c3ccc(Cl)cc3)C(=O)N2Cc2cccs2)cc1` (stereo not drawn): the survival is 81%.

On to `Cc1ccc(C(=O)c2cn(Cc3cccc(Cl)c3)c3nc(C)ccc3c2=O)cc1`, for which the survival was 60% (active).

With `CCOC(=O)c1ccc(NC(=O)c2csc3c2CCCC3)cc1`, the survival was 36% (active).

As for `Nc1nc(-c2ccco2)nn1C(=O)c1ccc(Cl)cc1Cl`, the survival is 91%.

For the compound `COc1cccc(OCCn2c(-c3ccc(Cl)cc3)nc3ccccc3c2=O)c1`, the survival was 51%.

As to `CC(C)(C)C(=O)Nc1ccc(Cl)c(-c2nc3ccccc3[nH]2)c1`, the survival is 44%.

Take `Cc1ccc(-n2ncc3c(N4CCCCCC4)ncnc32)cc1Cl`: the survival is 102%.

For `O=C(CSc1nc2ccncc2[nH]1)Nc1ccccc1C(F)(F)F`, the survival is 87%.

Turning to `COc1cccc(Nc2nnc(-c3cc4ccc(O)cc4oc3=O)s2)c1`, the survival is 85%.

Turning to `CN(C(=O)c1c[nH]c2ccc(S(=O)(=O)Nc3cccc(C(F)(F)F)c3)cc2c1=O)C1CCCCC1`, the survival was 72%.

Turning to `COc1ccc(CNC(=O)CN2CCSc3ccccc32)c(OC)c1`, the survival was 120%.

As to `Cn1cnc(S(=O)(=O)N2CCC(C(=O)N3CCN(c4cccc(C(F)(F)F)c4)CC3)CC2)c1`, the survival was 106%.

Turning to `CCCCOc1ccc(C2C(C(=O)Nc3ccccc3OC)=C(C)Nc3nnnn32)cc1OC` (stereo not drawn), the survival is 85%.

Take `CCCCNC(=O)CSc1nc2ccccc2nc1Cc1ccc(C)cc1`: the survival was 87%.

Regarding `COc1cc(C(=O)NCC(c2cccnc2)N2CCc3ccccc3C2)cc(OC)c1OC` (stereo not drawn), the survival was 76%.

As for `O=C(Nc1ccc(OC(F)(F)F)cc1)NC1COc2ccccc2C1` (stereo not drawn), the survival was 0% (active).

With `CCN(CC)C(=O)Cn1c(=O)n(CCCCCC(=O)Nc2ccccc2)c(=O)c2sccc21`, the survival is 82%.

With `CCOc1ccc(-c2nnc(SCC(=O)NCc3ccccc3)nc2-c2ccc(OCC)c(OC)c2)cc1OC`, the survival was 80%.
